# KB-3-1 tox – kills parental KB-3-1 adenocarcinoma cells | AID 1347075 | Potency, µM (titrated, usually from 46.1 µM), usual class: cytotoxic | KB-3-1 viability, CellTiter-Glo ATP luminescence, 72 h | hit rate 1.4% among 400,000; also: % is scaled to controls: 0 for no effect and ±100 for the full control effect; nearly all actives have a fitted effect of over 60% in size
#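 Parental KB-3-1 viability, qHTS format: 72 h compound exposure, 37 °C; CellTiter-Glo; media-only wells and DMSO plates as controls; concentration-effect fits on corrected data.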
# HT1080 IDH1KD tx – kills HT-1080 cells with IDH1 knockdown; AID 686971; hit rate 2% among 360,000; HT-1080 IDH1 knockdown viability, ATP luminescence, 48 h; Potency, µM (top dose mostly 46.1 µM), for the others: at the highest dose activity, negative = toxicity, usual class: cytotoxic;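 also: 0% = DMSO wells and -100% = cell-free medium wells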
#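 HT-1080-IDH1KD cells (IDH1 knocked down), 750/well in RPMI with 5% FBS, treated with compound 48 h at 37 degrees C. Viability by CellTiter-Glo luminescence, normalised to DMSO and no-cell wells; concentration-response curves classed.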
# TGFb inhibitor – inhibitors of TGF-b signaling; HepG2 CAGA-GFP TGF-b/SMAD3 reporter, GFP fluorescence, 18 h; TGF-beta stimulated, 500 pg/mL final; Potency, µM (series often up to 46.1 µM), without a hit: at the top dose activity, negative = inhibition, actives largely listed as inhibitors; hit rate 1.2% among 410,000; AID 588855; also: % is scaled to controls: 0 for no effect and ±100 for the full control effect; nearly all actives have a fitted effect of over 65% in size
#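 GFP signal (ex488/em500-530) from TGF-beta-stimulated HEPG2 CAGA-GFP cells, 500 pg/mL final, 18 h at 37 degrees C in DMEM plus 1% FBS, normalized to unstimulated and DMSO-stimulated controls.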
# KB-V1 MDR tox – KB-V1 MDR subline cytotoxicity; hit rate 3.4% among 400,000; Potency, µM (highest dose often 46.1 µM), most hits filed as cytotoxic; AID 1347076; KB-V1 MDR cells viability, CellTiter-Glo, 72 h; also: % is scaled to controls: 0 for no effect and ±100 for the full control effect; nearly all actives have a fitted effect of over 60% in size
#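 Potencies derive from concentration-effect curves fitted to normalized luminescence (CellTiter-Glo) of KB-V1 cells treated for 72 h at 37 degrees C in phenol-red-free DMEM containing 10% FBS.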
# HepG2 tox – counter-screen for TGF-b inhibitors: cytotoxicity in HepG2 cells. HepG2 CAGA-GFP viability, ATP luminescence, 18 h. Potency, µM (titrated, usually from 46.1 µM), without a hit: at the highest dose activity change, negative = cytotoxicity, hits mostly cytotoxic. hit rate 0.76% among 410,000
#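 HepG2 CAGA-GFP cells (1000/well, DMEM with 1% FBS) received compound, then TGF-beta at 500 pg/mL final, and were incubated 18 hours at 37 degrees C. Viability was read by CellTiter-Glo luminescence. Media-only wells were set as complete cell-killing and DMSO as no toxicity.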
# HT1080-NT tox – kills 2HG-producing HT-1080-NT fibrosarcoma cells; hit rate 1.6% among 360,000; HT-1080-NT fibrosarcoma viability, CellTiter-Glo ATP luminescence, 48 h; Potency, µM (highest dose often 46.1 µM), for the others: at the highest dose activity, negative = less viability, hits mostly cytotoxic;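 also: NT is the 2HG producing partner of a matched IDH1 knockdown line; 0% = DMSO-treated cells and -100% = media-only wells without cells; nearly all actives have a fitted effect of over 55% in size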
#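 HT-1080-NT; 750 cells/well; 5% FBS RPMI; 48 h compound, 37 degrees C; CellTiter-Glo luminescence; curve fitting and curve-class assignment.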
# Active calls of the source: *; i = inactive; u = inconclusive; x = no result given; ! = a repeat was not active; [ ] = remark or other dose. Compounds with a hit are over-represented: about 6.6% of the library has one in this group of screens. Calls follow the shape of the dose curve; as a rule, active = well fitted curve in the direction sought with a large enough effect; inconclusive = small, poorly fitted or top-dose-only effect, or another doubt; inactive = no such curve, though single readings can be large; an effect the other way counts as inactive or inconclusive. Potency is read from the fitted curve at half-maximal effect.
SMILES,KB-3-1 tox,HT1080 IDH1KD tx,TGFb inhibitor,KB-V1 MDR tox,HepG2 tox,HT1080-NT tox
COc1ccc(Br)cc1C1NC(c2ccc3c(c2)OCO3)=CC(c2cc(Cl)ccc2O)N1 (configuration not stated),x,x,u,x,11µM*,x
CC(C)C(=O)NC(C)C(c1cccs1)N1CCN(c2ccccc2)CC1 (configuration not stated),i,10%,-2%,13µM*,3%,14%
Cn1nnc2c(N3CCCCC3)ncnc21,i,21%,38%,i,-16%,17%
Cc1ccccc1CN1CCc2c(OCC(=O)N3CCCc4ccccc43)cccc2C1=O,21µM*,u,-47%,u,-26%,u
CCC(C)(C)n1nnnc1C(c1cc2ccc(OC)cc2[nH]c1=O)N1CCc2ccccc21 (configuration not stated),i,11µM*,u,i,-1%,u
CCCOC(=O)c1ccc(-c2c(C)noc2-c2ccc(OC)cc2O)o1,i,u,16µM*,i,13µM*,-35%
O=C(Nc1ccc2c(c1)OCO2)c1cc(-c2ccc(O)cc2)on1,i,2.1µM*,1%,i,-21%,2.1µM*
O=C(O)c1ccc(COc2ccccc2[N+](=O)[O-])o1,i,7%,13%,i,10%,1%
Cc1cccc(OCC(O)Cn2c(=N)n(CCN3CCCCC3)c3ccccc32)c1 (configuration not stated),u,11µM*,u,u,11µM*!,10µM*
O=C(NC1CCCCC1)C(c1ccncc1)N(Cc1ccc2c(c1)OCO2)C(=O)c1cnsn1 (configuration not stated),i,0%[9.24 µM],u,u,-13%,-3%
C#CCn1c(=NC(=O)c2cc(-c3cccs3)nc3ccccc23)sc2cc(S(N)(=O)=O)ccc21,i,26µM*,-2%,i,1%,u
Cc1cc(C)cc(NS(=O)(=O)c2ccc3[nH]cc(C(=O)N4CCc5ccccc54)c(=O)c3c2)c1,i,23µM*,-13%,i,1%,23µM*
CCOc1cc(S(=O)(=O)NCc2ccc3c(c2)OCO3)c(C)cc1C,i,-14%,-3%,i,-14%,-20%
CCCS(=O)(=O)c1ncc(Cl)c(C(=O)N2CCN(c3ccc(OC)cc3)CC2)n1,x,x,4µM*,x,4.5µM*,x
Cc1ccccc1CN1C(=O)c2ccccc2Sc2ccc(C(=O)NC3CCCCC3)cc21,x,x,0%,x,1%,x
O=[N+]([O-])c1ccc(N/N=C/c2sc(N3CCOCC3)nc2-c2ccccc2)c(S(=O)(=O)Nc2ccccc2Cl)c1,9.2µM*,-11%,-15%,u,-29%,0%
COc1ccc(S(=O)(=O)N2CCN(CC(=O)Nc3ccc(Cl)c(C(F)(F)F)c3)CC2)cc1,i,x,u,u,-1%,x
CC(C)(C)OC(=O)N1CCC(c2c(C(=O)NCc3ccccn3)cnn2-c2ccccc2)CC1,i,x,0%,i,-16%,x
O=C(COC(=O)/C=C/c1ccc(C(F)(F)F)cc1)Nc1ccc2[nH]c(=O)[nH]c2c1,i,-2%,-4%,i,3.5µM*,-13%
Cc1cccc(C)c1OCC(=O)N(Cc1ccco1)Cc1ccco1,x,x,0%,x,-31%,x
COc1ccccc1NC(=O)CSc1nnc(NC(=O)Nc2ccc(C)cc2)s1,x,x,5.6µM*,x,-54%,x
CC(=O)c1ccc(-c2cnc3c(NC=O)cc(-c4ccc(N5CCN(C)CC5)cc4)cn23)cc1,i,u,u,i,-32%,26µM*
CC(C)(C)C1CCc2c(sc(NC(=O)c3ccncc3)c2C(N)=O)C1 (configuration not stated),i,0%,-4%,12µM*,-22%,0%
CCOc1ccc(C(C)NC(=O)C2CCN(S(=O)(=O)c3ccc(OC)cc3)CC2)cc1OCC (configuration not stated),i,1%,5%,21µM*,-3%,1%
S=c1[nH]cnc2scc(-c3ccc(Br)cc3)c12,u,13µM*,-9%,u,-23%,21µM*
SMILES,KB-3-1 tox,HT1080 IDH1KD tx,TGFb inhibitor,KB-V1 MDR tox,HepG2 tox,HT1080-NT tox
CC(NC(=O)Nc1cc(Cl)ccc1Cl)c1c(-n2cccc2)sc2c1CCCC2 (configuration not stated),i,x,-17%,i,-15%,x
OC1Cc2ccccc2C1Nc1cccc(C(F)(F)F)c1 (configuration not stated),i,11%,u,u,-27%,-1%
CC(O)C(NS(=O)(=O)c1ccc2ccccc2c1)C(=O)OCC(=O)Nc1ccccc1OC(F)F (configuration not stated),i,1%,-25%,i,-12%,-8%
CC(C)(C)n1ncc2c(=O)n(Cc3ccccc3)cnc21,x,x,-15%,x,-19%,x
Cc1ccc(C)c(C(=O)Nc2cc(C)nn2-c2nc(C)cc(C)n2)c1,21µM*,-6%,-4%,u,-18%,-11%
CN(C)S(=O)(=O)c1cccc(NC(=O)CSc2cccc3cccnc23)c1,u,u,u,u,16µM*,18µM*
COc1ccc(C(CNC(=O)c2cc3ccccc3cc2OC)N2CCCC2)cc1 (configuration not stated),i,0%,4%,4.6µM*,-25%,-1%
Cc1ccc(Nc2cc(C(=O)NC3CCCC3)c3ccccc3n2)cc1C,i,x,u,i,0%,x
COc1cccc(CNC(=O)c2oc3c(c2C)-c2nn(Cc4cccc(Cl)c4)cc2CC3)c1OC,x,x,-19%,x,-5%,x
Oc1ccc(N=Cc2ccc(-c3cccs3)s2)cc1,i,10µM*,11µM*,i,7.9µM*,-28%[9.24 µM]
S=C(NCc1ccco1)N/N=C/c1ccc(Cl)cc1,i,17%,13µM*,u,-90%,10%
Cc1ccc2c(=O)cc(C(=O)Nc3sc4c(c3C(=O)NCC3CCCO3)CCCC4)oc2c1C (configuration not stated),i,x,1%,i,-1%,x
COc1ccccc1C1(CC(=O)O)CCOC(C(C)C)C1 (configuration not stated),i,9%,-3%,i,-45%,14%
Cc1ccc(NC(=O)c2nc[nH]c2C(=O)NCCCCCNC(=O)OC(C)(C)C)cc1,u,-28%,u,u,-55%,u

# Assay outcomes as filed in PubChem BioAssay.
